Measurements from the supplement of paper PMC10849652.
Of roughly 7,900 targets only a part is listed; those with a hit were picked by preference. About 0.6% of all pairs of compound and target were hits.

The targets below were run with CC(C)C[C@@H](C=O)NC(=O)[C@H](CC(C)C)NC(=O)[C@H](CC(C)C)NC(=O)OCc1ccccc1 (assay: log2 fold change, soluble protein after heating vs DMSO (PISA); higher = thermal stabilisation; K562 cells, 10 uM, 30 min; active = over 0.2 and 3.5 SD of the protein, either way, in both replicates (recomputed)).
Procedure, shortened: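 K562 cells (2×10^6 cells/mL) were treated with 10 μM compound for 30 min, and aliquots were heated for 3 min over 48°C-58°C. Pooled aliquots were extracted in PBS with 0.5% NP-40 at 4°C, and the supernatant after 21,000xg for 90 min was measured by TMTpro 16plex LC-MS/MS with channel sums equalised. Reported thermal stability, relative to control samples and from duplicates, is a log2 fold change.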

Sequence of UniProt Q9Y5K5 (Q9Y5K5 whole entry, looked up): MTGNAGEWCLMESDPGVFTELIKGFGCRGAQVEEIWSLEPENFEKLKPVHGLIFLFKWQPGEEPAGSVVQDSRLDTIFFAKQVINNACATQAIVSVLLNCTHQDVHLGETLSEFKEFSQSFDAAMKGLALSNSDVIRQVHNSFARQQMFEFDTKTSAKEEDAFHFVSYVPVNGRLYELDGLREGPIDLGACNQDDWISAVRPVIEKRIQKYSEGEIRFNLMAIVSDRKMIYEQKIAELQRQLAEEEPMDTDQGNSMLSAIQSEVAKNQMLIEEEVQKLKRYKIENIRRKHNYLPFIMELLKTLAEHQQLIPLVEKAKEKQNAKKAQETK
Sequence of UniProt Q5BJH2 (Q5BJH2 whole entry, looked up): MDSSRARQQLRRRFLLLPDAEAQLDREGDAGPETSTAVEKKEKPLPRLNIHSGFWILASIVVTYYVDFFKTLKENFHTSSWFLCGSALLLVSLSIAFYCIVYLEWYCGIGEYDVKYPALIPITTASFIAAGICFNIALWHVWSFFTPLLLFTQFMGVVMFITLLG
Sequence of UniProt Q9Y2I8 (Q9Y2I8 whole entry, looked up): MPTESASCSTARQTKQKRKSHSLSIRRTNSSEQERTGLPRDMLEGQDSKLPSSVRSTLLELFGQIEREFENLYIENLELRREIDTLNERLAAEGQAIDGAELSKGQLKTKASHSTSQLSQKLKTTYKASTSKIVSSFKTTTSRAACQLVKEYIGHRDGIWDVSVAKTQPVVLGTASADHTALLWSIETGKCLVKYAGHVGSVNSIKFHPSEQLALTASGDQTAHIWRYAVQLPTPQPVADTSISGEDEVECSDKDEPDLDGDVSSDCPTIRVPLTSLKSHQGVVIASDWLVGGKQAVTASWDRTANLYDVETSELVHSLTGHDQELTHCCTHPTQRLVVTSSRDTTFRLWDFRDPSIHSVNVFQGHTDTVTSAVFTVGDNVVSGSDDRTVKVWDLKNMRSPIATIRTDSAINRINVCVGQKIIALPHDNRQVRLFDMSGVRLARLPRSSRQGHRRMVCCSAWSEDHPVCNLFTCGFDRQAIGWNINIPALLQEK
Sequence of UniProt Q502W6 (Q502W6 whole entry, looked up): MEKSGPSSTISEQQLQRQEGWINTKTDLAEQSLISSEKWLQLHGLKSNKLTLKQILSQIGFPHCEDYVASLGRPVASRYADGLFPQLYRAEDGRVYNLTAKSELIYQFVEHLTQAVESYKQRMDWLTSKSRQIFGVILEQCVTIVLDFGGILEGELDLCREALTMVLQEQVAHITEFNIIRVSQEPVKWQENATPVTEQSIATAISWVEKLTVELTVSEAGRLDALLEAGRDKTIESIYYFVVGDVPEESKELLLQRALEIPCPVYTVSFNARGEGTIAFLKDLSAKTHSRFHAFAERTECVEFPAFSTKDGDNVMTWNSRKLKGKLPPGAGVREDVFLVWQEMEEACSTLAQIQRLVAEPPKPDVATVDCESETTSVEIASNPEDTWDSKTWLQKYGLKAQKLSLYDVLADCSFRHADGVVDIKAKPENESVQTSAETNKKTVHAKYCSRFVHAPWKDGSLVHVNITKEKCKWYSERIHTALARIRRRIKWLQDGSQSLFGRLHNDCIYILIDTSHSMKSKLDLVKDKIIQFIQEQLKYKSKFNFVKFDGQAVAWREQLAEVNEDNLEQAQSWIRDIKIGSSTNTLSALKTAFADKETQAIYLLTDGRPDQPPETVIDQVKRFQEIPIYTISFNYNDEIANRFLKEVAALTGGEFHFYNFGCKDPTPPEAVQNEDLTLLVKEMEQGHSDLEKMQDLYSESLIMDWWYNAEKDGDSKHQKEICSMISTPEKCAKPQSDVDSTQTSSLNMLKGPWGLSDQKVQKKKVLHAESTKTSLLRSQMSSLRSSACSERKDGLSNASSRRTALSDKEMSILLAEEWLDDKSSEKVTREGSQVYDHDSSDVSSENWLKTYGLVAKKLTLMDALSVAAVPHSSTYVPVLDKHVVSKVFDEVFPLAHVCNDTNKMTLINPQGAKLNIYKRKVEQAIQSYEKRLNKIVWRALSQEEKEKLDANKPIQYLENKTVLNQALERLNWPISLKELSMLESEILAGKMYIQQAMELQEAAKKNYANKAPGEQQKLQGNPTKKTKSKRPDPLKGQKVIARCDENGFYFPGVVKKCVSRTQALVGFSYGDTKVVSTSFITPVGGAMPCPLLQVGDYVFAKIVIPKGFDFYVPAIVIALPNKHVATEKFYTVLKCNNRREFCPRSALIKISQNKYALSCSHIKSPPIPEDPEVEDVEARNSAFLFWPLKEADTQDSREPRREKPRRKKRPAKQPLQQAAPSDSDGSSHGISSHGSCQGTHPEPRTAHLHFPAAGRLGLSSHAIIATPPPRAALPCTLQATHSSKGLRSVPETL
Sequence of UniProt Q9H6R7 (Q9H6R7 whole entry, looked up): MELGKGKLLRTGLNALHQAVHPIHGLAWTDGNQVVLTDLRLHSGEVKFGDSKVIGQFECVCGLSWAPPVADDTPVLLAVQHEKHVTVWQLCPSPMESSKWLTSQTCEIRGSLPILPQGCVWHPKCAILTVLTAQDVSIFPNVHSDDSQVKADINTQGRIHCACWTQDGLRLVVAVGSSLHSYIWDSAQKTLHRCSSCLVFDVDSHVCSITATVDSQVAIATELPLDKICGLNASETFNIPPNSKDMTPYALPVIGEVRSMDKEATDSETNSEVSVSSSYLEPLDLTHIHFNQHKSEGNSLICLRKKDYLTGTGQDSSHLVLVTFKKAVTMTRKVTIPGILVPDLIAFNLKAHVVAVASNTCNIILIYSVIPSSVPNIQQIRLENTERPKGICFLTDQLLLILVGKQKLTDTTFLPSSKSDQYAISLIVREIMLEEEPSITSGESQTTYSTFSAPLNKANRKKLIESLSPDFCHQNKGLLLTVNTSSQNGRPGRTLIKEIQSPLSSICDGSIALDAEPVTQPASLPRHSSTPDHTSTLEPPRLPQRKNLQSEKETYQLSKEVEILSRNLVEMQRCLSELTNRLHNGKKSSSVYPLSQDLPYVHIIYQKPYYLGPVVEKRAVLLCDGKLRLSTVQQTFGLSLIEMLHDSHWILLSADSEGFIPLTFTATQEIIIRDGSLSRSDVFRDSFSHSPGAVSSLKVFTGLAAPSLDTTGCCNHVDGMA
Sequence of UniProt Q8IWA0 (Q8IWA0 whole entry, looked up): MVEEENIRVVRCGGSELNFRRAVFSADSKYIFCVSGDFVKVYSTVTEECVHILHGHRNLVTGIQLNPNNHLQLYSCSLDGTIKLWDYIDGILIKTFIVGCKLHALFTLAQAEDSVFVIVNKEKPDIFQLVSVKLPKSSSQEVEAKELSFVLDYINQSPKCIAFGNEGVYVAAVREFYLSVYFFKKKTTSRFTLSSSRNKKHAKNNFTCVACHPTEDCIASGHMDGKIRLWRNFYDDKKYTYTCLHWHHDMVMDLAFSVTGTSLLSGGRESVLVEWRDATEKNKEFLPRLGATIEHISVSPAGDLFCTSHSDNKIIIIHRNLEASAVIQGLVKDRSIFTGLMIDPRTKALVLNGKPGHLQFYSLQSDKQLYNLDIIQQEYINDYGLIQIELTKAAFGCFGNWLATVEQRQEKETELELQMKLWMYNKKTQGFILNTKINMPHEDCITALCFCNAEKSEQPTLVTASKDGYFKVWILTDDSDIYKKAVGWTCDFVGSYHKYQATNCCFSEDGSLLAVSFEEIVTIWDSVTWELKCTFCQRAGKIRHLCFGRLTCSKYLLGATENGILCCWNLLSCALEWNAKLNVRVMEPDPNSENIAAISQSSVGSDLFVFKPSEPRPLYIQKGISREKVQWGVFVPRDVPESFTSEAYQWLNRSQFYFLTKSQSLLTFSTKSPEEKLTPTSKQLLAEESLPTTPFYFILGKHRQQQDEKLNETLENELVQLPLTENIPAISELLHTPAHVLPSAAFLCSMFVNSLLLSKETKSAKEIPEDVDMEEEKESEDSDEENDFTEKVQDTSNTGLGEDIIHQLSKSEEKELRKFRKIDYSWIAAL
Sequence of UniProt Q7Z3V4 (Q7Z3V4 whole entry, looked up): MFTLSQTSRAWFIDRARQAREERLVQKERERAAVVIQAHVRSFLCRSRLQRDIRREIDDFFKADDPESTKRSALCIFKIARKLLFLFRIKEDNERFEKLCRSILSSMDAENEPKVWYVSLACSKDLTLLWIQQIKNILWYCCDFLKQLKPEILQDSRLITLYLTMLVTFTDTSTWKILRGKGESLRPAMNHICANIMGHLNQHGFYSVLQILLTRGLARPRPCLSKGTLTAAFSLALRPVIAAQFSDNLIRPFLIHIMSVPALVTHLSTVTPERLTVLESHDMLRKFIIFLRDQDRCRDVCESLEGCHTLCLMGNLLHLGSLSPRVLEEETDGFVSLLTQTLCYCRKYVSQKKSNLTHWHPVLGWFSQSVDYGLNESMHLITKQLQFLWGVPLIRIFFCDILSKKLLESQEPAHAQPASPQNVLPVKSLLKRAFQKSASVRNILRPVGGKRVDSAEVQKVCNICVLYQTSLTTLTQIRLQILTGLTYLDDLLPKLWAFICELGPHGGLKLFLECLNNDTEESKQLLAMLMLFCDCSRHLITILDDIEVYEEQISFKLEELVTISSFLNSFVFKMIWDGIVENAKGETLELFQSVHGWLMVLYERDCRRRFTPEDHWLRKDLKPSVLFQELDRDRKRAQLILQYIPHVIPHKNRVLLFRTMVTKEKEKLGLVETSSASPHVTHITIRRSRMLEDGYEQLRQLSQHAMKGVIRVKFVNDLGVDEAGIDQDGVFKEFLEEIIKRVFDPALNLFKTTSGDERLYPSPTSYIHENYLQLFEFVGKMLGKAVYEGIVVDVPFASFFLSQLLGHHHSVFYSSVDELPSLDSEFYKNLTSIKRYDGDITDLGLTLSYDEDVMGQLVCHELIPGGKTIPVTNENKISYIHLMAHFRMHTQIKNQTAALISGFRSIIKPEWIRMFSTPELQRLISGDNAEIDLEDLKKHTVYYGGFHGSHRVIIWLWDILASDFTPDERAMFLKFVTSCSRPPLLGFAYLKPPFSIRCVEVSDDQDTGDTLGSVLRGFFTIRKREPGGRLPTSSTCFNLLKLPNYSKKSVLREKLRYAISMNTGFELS
Sequence of UniProt Q9NX01 (Q9NX01 whole entry, looked up): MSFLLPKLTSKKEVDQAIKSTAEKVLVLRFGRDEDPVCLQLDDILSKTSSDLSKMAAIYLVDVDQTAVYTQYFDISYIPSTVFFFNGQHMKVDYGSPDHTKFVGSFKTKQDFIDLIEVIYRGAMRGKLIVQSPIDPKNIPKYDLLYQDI

log2 fold change, inactive:
UXT isoform 2 (UniProt Q9UBK9) 0.082
TMEM128 (UniProt Q5BJH2) 0.108
VWA3B isoform 6 (UniProt Q502W6) -0.256
TXN2 (UniProt Q99757) -0.029
WDR37 isoform 2 (UniProt Q9Y2I8) 0.126
UBA52 (UniProt P62987) 0.147
TRIM44 (UniProt Q96DX7) 0.061
USP15 (UniProt Q9Y4E8) 0.012
UTP3 (UniProt Q9NQZ2) 0.253
TTC33 (UniProt Q6PID6) 0.139
WDR75 (UniProt Q8IWA0) 0.178
UFD1 isoform 1 (UniProt Q92890) 0.021
TXNL4B (UniProt Q9NX01) 0.074
TMEM189-UBE2V1 (UniProt I3L0A0) -0.028
UNC119B (UniProt A6NIH7) 0.088
TSEN2 (UniProt Q8NCE0) -0.001
UCHL5 isoform 3 (UniProt Q9Y5K5) 0.077
TMEM184C (UniProt Q9NVA4) 0.042
UBIAD1 (UniProt Q9Y5Z9) 0.029
UBE4A isoform 2 (UniProt Q14139) 0.096
UCHL5 (UniProt Q9Y5K5) 0.054
VPS33B (UniProt Q9H267) 0.098
VPS33A (UniProt Q96AX1) 0.054
VPS18 (UniProt Q9P253) 0.053
VKORC1 (UniProt Q9BQB6) -0.029
TNFRSF8 (UniProt P28908) 0.074
TXNRD1 (UniProt Q16881) -0.03
WDCP (UniProt Q9H6R7) 0.014
TSC2 (UniProt P49815) 0.056
TNPO3 (UniProt Q9Y5L0) -0.08
UBE3B (UniProt Q7Z3V4) 0.001
TMEM179B (UniProt Q7Z7N9) -0.021
